# In PubChem BioAssay (NCI):
# The panel holds about 83,000 compounds, 20% with a hit somewhere; the sample as a whole holds those more often.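 Plates (96-well) were seeded with cells, treated with compound at one concentration, and incubated for 48 hours before percent growth was determined.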 Unmarked numbers belong to inactive results. Active and inactive are the calls of the source.
# Tested on: NCI-H23 lung
# Test: NCI-60 one-dose screen, 48 h (100 = growth as untreated, 0 = no growth, -100 = all killed)
# Details: 10 µM unless noted
# Method: Growth inhibition of the NCI-H23 human Non-Small Cell Lung tumor cell line is measured as a screen for anti-cancer activity. Cells are grown in 96 well plates and exposed to the test compound for 48 hours. Compounds are tested at a single concentration, which is 10^-5 M for most compounds. The reported endpoint is percent growth (GI% or GIPRCNT), where numbers from 0 - 100% represent growth inhibition, and numbers from -100% - 0 represent cell death. For example, a value of 40 represents 60% growth inhibition. A value of 0 means no net growth occurred over the course of the experiment. A value of -40 indicates 40% of cells at the beginning of the experiment died by the end of the experiment. A value of -100 means all cells are dead at the end of the experiment.
# NCI-60 Human Tumor Cell Lines Screen was performed using the standard one-dose NCI protocol, which is described in more detail at https://dtp.cancer.gov/discovery_development/nci-60/default.htm.
# Compounds with GIPRCNT values below 10 were considered active. Activity score was based on GIPRCNT using the following formula: […]
# Score is 0 for GIPRCNT values of 100 or above, 50 for GIPRCNT values of 0, and 100 for GIPRCNT values of -100.
row,SMILES,growth
1,FC(F)(F)Oc1cccc(-c2cnc3ccc(-c4ccncc4)nn23)c1,15.6%
2,Cc1nc2c(c(=O)[nH]1)C(c1ccccc1)c1ccc3ccccc3c1O2 (stereo not given),50.4%
3,C=C(CNCCO)[C@@H]1CC[C@]2(CO)CC[C@]3(C)[C@H](CC[C@@H]4[C@@]5(C)CCC(N)C(C)(C)[C@@H]5CC[C@]43C)[C@@H]12 (stereo not given in full),83.7%
4,O=C(NC1CC(F)C1)c1cc2cccnc2n1-c1ccc(Cl)c(Cl)c1 (stereo not given),100%
5,O=C(NC(Cc1nnc2n(Cc3ccccc3)c(=O)c3c4c(sc3n12)CCCC4)c1ccccc1)c1ccccc1 (stereo not given),90.9%
6,CN1CCN(Cc2ccc(NC(=O)c3cncc(C#Cc4cnc(N)c5ncccc45)c3)cc2C(F)(F)F)CC1,22.2%
7,CC1=C2[C@@H](CC1)[C@]1(C)O[C@@](c3ccccc3)(C[C@H]1OC(=O)CO)[C@H]2OC(=O)/C=C/c1ccccc1,99.3%
8,CCN(CC)CCCN1C(=O)c2c(c(C)c3c(oc4ccc(OC)cc43)c2C)C1=O,104%
9,Cc1ccc(-c2csc(NC(=O)c3ccccc3CN3C(=O)c4ccccc4C3=O)n2)cc1,93.3%
10,COCCn1cc(-c2csc(-c3c[nH]c4ccc(Br)cc34)n2)c2cccnc21,32.3%
11,CCOC(=O)C(Cc1ccc(OC)cc1)C(=O)OCC,17.6%
12,COc1ccc2[nH]cc(-c3nc(-c4c[nH]c5c(Cl)nccc45)cs3)c2c1,54.1%
13,O=C1c2cccc3cccc(c23)C(=O)N1C/C=C/c1ccc2c3c(cccc13)C(=O)N(CCO)C2=O,69.6%
14,O=C(/C=C(O)/C=C/c1cccc2[nH]ccc12)/C=C/c1cccc2[nH]ccc12,80.5%
15,CCCCCCCCCCCCCCCCCC1=NC(C)(C)CN1CC(C)O (stereo not given),84.8%
16,C=C1CC[C@@H]2[C@](C)(COC(C)=O)[C@H](OC(C)=O)CC[C@@]2(C)[C@@H]1CC(Nc1ccc(S(=O)(=O)NC(C)=O)cc1)C1=CCOC1=O (stereo not given in full),7.36% (active)
17,COc1ccc(N2CCC(=S)NC2=S)cc1,99.2%
18,Cc1ccc(/C=C/C(=O)c2cccc(OCCCOc3cccc(C(=O)/C=C/c4ccc(C)cc4)c3)c2)cc1,69.5%
19,COc1ccc(/C=C(/c2ccccc2)[N+](=O)[O-])c(OC)c1,21.1%
20,CCN(CC)CCN1C(=O)c2cccc3c(/C=C/CN4C(=O)c5cccc6cccc(c56)C4=O)ccc(c23)C1=O,98.1%

row,SMILES,growth
1,Oc1ccc(/C=C/c2ccc(O)cc2)cc1,62.2%
2,N#Cc1cccc(C2C3=C(COC3=O)N(CCO)c3cc4c(cc32)OCO4)c1 (stereo not given),44%
3,CNC(=O)c1cc(Oc2cccc3nc(NC(=O)Nc4cc(C(F)(F)F)ccc4Cl)ccc23)ccn1,80%
4,CC/C(Cc1ccccc1)=C(\c1ccc(OCCCN(C)C)cc1)c1ccc(OC(=O)NCc2ccccc2)cc1,92.9%
5,Ic1ccccc1I,98.9%
6,CC(=C(c1ccc(OCCN2CCCCC2)cc1)c1ccc(OCCN2CCCCC2)cc1)c1ccc(Cl)cc1,-82.4% (active)
7,Oc1c(CN2CCCC2)cc(CSCc2ccccc2)c2cccnc12,11.8%
8,COc1ccc(/C=C/C(=O)c2cc3c(N)c(C(=O)Nc4cccc(Cl)c4C)sc3nc2C)cc1,19.8%
9,CC(=O)Oc1ccc(OC(C)=O)c2ccccc12,95.6%
10,C=CCOC(=O)C1=C(C)N(CC)C(=O)NC1c1c(Cl)n(C)c2ccccc12 (stereo not given),96%
11,CC1=C(C(=O)Nc2ccccc2)C(c2ccc3c(c2)OCO3)NC(=S)N1 (stereo not given),97.9%
12,C=C1C(=O)O[C@H]2[C@H]1CC/C(COC(=O)/C=C\C(=O)NCc1ccc(Cn3c(=O)sn(CCCl)c3=O)cc1)=C\CC[C@@]1(C)O[C@@H]21,86.9%
13,Clc1ccccc1-c1cnn2cc(-c3ccccc3)cnc12,90.3%
14,COc1ccc(Cn2cc(C(=O)N=Nc3c(O)[nH]c4c(C)cccc34)nn2)cc1,89.1%
15,C[C@H](CCCC(=O)NCC#CCN1CCN(C)CC1)[C@H]1CC[C@H]2[C@@H]3CC[C@@H]4CC(=O)CC[C@]4(C)[C@H]3CC[C@]12C,87.7%
16,C=C(C)[C@@H]1CC[C@]2(C)[C@H](CC=C3[C@@H]4CC(C)(C)CC[C@]4(CO)CC[C@]32C)[C@@]1(C)CCCN,68.7%
17,O=C(C1=Cc2cc3ccccc3n2Cc2cnnn21)c1ccc(O)cc1,75.6%
18,NS(=O)(=O)c1ccc(-c2cc(-c3nnc(SCC(=O)Nc4ccc(C(=O)/C=C/c5ccc(Cl)cc5)cc4)n3-c3ccccc3)c3ccccc3n2)cc1,102%
19,O=C(O)COc1ccc(Cl)c(Cl)c1,99%
20,Cc1ccc(/C=C/C(=O)c2ccc(-n3cc(CN4CCN(c5cc6c(cc5F)c(=O)c(C(=O)O)cn6C5CC5)CC4)nn3)cc2)cc1,81.5%
